Laboratory results from PubChem BioAssay (NCATS).
Inconclusive results are not listed. Where a call stands in place of a potency, no number is given. Active and inactive are the calls of the source. Unless noted, the call rests on the fitted dose curve; in most records, active means well fitted curve in the direction sought with a large enough effect; inconclusive means small, poorly fitted or top-dose-only effect, or another doubt; inactive means no such curve, though single readings can be large; an effect the other way counts as inactive or inconclusive.

Tests used:
[1] = S16 Schwann cell PMP22 intronic element beta-lactamase assay (AID 624044; calls by dose curve; further: nearly all actives have a fitted effect of over 15% in size); conditions: S16 rat Schwann cells, PMP22 element beta-lactamase FRET, 24 h; ratio activity, negative = inhibition: at 38.3 µM (top of the series) unless noted
How it was run: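 Rat S16 Schwann cells with beta-Lac driven by a PMP22 intronic element, compound-treated 24 h at 37 °C. LiveBLAzer FRET B/G read: 460 nm normalized to potassium clavulanate vs DMSO; 535 nm FRET as viability; concentration-effect curves classified.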

[2] = molecular target: Voltage-gated inwardly rectifying potassium channel KCNH2 (Homo sapiens) (UniProt Q12809); experiment: qHTS Assay for Small Molecule Inhibitors of the Human hERG Channel Activity (AID 588834); conditions: U2OS BacMam hERG, FluxOR thallium flux fluorescence; series mostly up to 46.1 µM;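 further: lower thallium flux fluorescence means stronger hERG block; nearly all actives have a fitted effect of over 50% in size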; further: potency means the concentration at half of the fitted maximal effect
How it was run: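 Blockade is seen as reduced FluxOR thallium-flux fluorescence in U2OS cells expressing hERG from a BacMam construct, in Opti-MEM with 2% FCS. Concentration-response data fitted to the Hill equation for AC50.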

[3] = molecular target: Luciferin 4-monooxygenase (Photinus pyralis) (UniProt P08659); experiment: Biochemical firefly luciferase enzyme assay for NPC (AID 624030); further: nearly all actives have a fitted effect of over 70% in size; further: potency means the concentration at half of the fitted maximal effect; conditions: purified P. pyralis luciferase, luminescence, 5 min; series mostly up to 58.6 µM
How it was run: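 Purified P. pyralis luciferase at 10 nM in 50 mM Tris Acetate (final), luminescence read within 5 minutes of enzyme addition to compounds. Activity normalised to PTC124 versus DMSO; concentration-response curves classed by r2, magnitude and activity.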

[4] = S16 Schwann cell viability assay (CellTiter-Glo assay) (AID 624031); conditions: S16 rat Schwann cells viability, 24 h; series mostly up to 57.5 µM;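 further: native untransfected S16 rat Schwann cells; nearly all actives have a fitted effect of over 70% in size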
How it was run: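 Counter-screen for cytotoxicity: parental S16 rat Schwann cells lacking the PMP22 reporters, treated 24 h with compound, viability from cellular ATP by CellTiter-Glo luminescence, normalized to DMSO (0%) and no-cell wells.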

[5] = S16 Schwann cell PMP22 intronic element firefly luciferase assay (AID 624032); conditions: S16 rat Schwann cells, PMP22 element FLuc, 24 h; series mostly up to 57.5 µM; further: nearly all actives have a fitted effect of over 30% in size; further: potency means the concentration at half of the fitted maximal effect
How it was run: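 Rat S16 Schwann cells stably carrying firefly luciferase driven by a PMP22 intronic element, in 10% FBS, treated 24 h at 37 C. ONE-Glo luminescence normalized to PTC124 control and DMSO (0%); curves classed by r2, magnitude and activity.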

Chain of Voltage-gated inwardly rectifying potassium channel KCNH2 (Homo sapiens) (Q12809 whole entry, looked up): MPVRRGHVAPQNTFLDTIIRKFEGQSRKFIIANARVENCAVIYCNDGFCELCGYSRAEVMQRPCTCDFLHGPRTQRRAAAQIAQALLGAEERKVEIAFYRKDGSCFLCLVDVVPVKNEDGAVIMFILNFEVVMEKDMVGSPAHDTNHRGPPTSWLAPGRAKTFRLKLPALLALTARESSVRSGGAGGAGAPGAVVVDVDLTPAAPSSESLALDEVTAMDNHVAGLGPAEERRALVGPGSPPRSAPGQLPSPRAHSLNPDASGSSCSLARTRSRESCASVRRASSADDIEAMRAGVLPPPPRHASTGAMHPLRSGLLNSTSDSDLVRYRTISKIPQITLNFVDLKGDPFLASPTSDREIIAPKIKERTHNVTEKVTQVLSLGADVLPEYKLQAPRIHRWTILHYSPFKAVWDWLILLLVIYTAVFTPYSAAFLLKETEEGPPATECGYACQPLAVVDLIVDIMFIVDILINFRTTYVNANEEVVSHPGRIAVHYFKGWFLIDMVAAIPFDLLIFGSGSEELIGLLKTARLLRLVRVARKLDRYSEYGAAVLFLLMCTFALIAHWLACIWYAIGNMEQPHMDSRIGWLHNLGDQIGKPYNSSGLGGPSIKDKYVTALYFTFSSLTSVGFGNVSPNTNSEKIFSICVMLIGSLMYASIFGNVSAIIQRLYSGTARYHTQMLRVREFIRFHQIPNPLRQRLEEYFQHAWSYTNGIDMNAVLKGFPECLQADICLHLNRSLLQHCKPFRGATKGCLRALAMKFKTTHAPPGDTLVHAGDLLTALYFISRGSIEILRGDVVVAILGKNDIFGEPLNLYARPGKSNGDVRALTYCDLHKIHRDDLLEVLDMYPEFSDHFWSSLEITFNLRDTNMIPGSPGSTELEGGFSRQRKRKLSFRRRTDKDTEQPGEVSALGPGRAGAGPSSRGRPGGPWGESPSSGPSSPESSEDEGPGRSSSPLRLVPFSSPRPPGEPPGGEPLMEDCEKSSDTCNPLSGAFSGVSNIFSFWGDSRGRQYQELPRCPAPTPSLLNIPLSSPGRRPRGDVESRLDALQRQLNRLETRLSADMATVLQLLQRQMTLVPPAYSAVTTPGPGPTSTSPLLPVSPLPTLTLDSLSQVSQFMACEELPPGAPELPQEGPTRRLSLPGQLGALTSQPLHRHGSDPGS
Chain of Luciferin 4-monooxygenase (Photinus pyralis) (P08659 whole entry, looked up): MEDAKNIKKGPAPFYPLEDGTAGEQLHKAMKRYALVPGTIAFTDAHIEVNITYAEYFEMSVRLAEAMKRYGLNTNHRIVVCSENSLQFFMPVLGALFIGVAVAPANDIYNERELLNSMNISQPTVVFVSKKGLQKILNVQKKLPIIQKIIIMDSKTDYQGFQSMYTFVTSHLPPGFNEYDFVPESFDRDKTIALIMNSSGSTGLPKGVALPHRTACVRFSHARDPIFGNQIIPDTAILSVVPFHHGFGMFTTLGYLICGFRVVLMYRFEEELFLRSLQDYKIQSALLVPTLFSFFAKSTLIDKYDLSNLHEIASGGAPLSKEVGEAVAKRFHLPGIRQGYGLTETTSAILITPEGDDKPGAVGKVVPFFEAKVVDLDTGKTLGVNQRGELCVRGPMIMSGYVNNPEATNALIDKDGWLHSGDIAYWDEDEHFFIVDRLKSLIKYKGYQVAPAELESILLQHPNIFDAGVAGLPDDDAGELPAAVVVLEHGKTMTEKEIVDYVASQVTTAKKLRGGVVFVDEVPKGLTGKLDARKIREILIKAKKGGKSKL

| Compound | ratio activity, negative = inhibition [1] | Potency [2] | Potency [3] | Potency [4] | Potency [5] |
| --- | --- | --- | --- | --- | --- |
| O=C(CCCN1CCN2CCCC2C1)c1ccc(F)cc1 (configuration not stated) | -6.15% (inactive) |  |  |  |  |
| NC(=O)C1c2ccccc2CCc2ccccc21 | -1.01% (inactive) |  |  |  |  |
| O=C(O)/C=C/c1ccccc1 | -0.672% (inactive) | inactive | inactive | inactive | inactive |
| CO[C@H]1C[C@@H]2CC[C@@H](C)[C@@](O)(O2)C(=O)C(=O)N2CCCC[C@H]2C(=O)O[C@H]([C@H](C)C[C@@H]2CC[C@@H](OC(=O)C(C)(CO)CO)[C@H](OC)C2)CC(=O)[C@H](C)/C=C(\C)[C@@H](O)[C@@H](OC)C(=O)[C@H](C)C[C@H](C)/C=C/C=C/C=C/1C | -3.79% (inactive) | inactive | inactive | inactive | inactive |
| COc1ccc(/C=N/NC(=O)c2ccncc2)c(C(=O)O)c1OC | 4.12% (inactive) | inactive | inactive | inactive | inactive |
| O=C(O)/C=C/C(=O)Nc1ccc(S(=O)(=O)Nc2nccs2)cc1 | 1.33% (inactive) | inactive | inactive | inactive | inactive |
| O=C(O)[C@H]1C(=CCO)O[C@H]2CC(=O)N12 | -34.7% (inactive) | inactive | inactive | inactive | inactive |
| COc1ccc(/C=C/C(=O)O)cc1 | 1.76% (inactive) | inactive | inactive | inactive | inactive |
| CN1C(=O)C[C@@H](C(=O)N[C@@H](Cc2cnc[nH]2)C(=O)N2CCC[C@H]2C(N)=O)NC1=O | -0.824% (inactive) | inactive | inactive | inactive | inactive |
| Cc1cccc(C)c1NC(=O)NC1=CCCN1C | 3.11% (inactive) | inactive | inactive | inactive | inactive |
| CC(C)NCC(O)COc1ccccc1-n1cccc1 (configuration not stated) | -5.07% (inactive) | 14.1 µM (active) | inactive | inactive | inactive |
| O=C(O)Cc1nn(Cc2ccc(Br)cc2F)c(=O)c2ccccc12 | 3.04% (inactive) | inactive | inactive | inactive | inactive |
| COc1ccc2c(=O)c(C)c(-c3ccccc3)oc2c1CN(C)C | -18.3% (inactive) | inactive | inactive | inactive | inactive |
| CCN(CC)CCOC(=O)c1cccnc1 | 2.66% (inactive) | inactive | inactive | inactive | inactive |
| COC(=O)CC[C@H](N)C(=O)O | -5.51% (inactive) | inactive | inactive | inactive | inactive |
| CC1CC(OC(=O)C(O)c2ccccc2)CC(C)(C)C1 (configuration not stated) | -3.78% (inactive) | inactive | inactive | inactive | inactive |
| CCN(CC)CCOc1ccc2nc(N(C)C)sc2c1 | 0.178% (inactive) | inactive | inactive | inactive | inactive |
| CC(C)[C@@H](N)C(=O)O | 0.806% (inactive) | inactive | inactive | inactive | inactive |
| CC(=O)[O][Al][O]C(C)=O | 0.413% (inactive) | inactive | inactive | inactive | inactive |
| CC(CC=O)CCCC(C)(C)O (configuration not stated) | 3.36% (inactive) | inactive | inactive | inactive | inactive |
| O=P(O)(O)OP(=O)(O)OP(=O)(O)O | -5.37% (inactive) | inactive | inactive | inactive | inactive |

| Compound | ratio activity, negative = inhibition [1] | Potency [2] | Potency [3] | Potency [4] | Potency [5] |
| --- | --- | --- | --- | --- | --- |
| C/C(=C\C(=O)OCCCCCCCCC(=O)O)C[C@@H]1OC[C@H](C[C@@H]2O[C@H]2[C@@H](C)[C@H](C)O)[C@@H](O)[C@H]1O | 0.0634% (inactive) | inactive | inactive | inactive | inactive |
| O=C(O)CCC(=O)c1ccc(-c2ccccc2)cc1 | 0.885% [at 17.1 µM] (inactive) | inactive | 4.36 µM (active) | inactive | inactive |
| O=C(O)c1cc(N=Nc2ccc(O)c(C(=O)O)c2)ccc1O | -0.669% (inactive) | inactive | 9.07 µM (active) | inactive | inactive |
| Cc1c(C)c2c(c(C)c1OC(=O)CCC(=O)O)CC[C@@](C)(CCC[C@H](C)CCC[C@H](C)CCCC(C)C)O2 | -15.1% (inactive) | inactive | inactive | inactive | inactive |
| CN1CCC(OC(=O)C(Oc2ccc(Cl)cc2)Oc2ccc(Cl)cc2)CC1 | 2.81% (inactive) | 1 µM (active) | inactive | inactive | inactive |
| O=C(O)CCC/C=C\C[C@@H]1[C@@H](/C=C/[C@@H](O)COc2cccc(C(F)(F)F)c2)[C@H](O)C[C@@H]1O | 4.13% (inactive) | inactive | inactive | inactive | inactive |
| FC(F)(F)C(F)(F)C(F)(F)C(F)(F)C(F)(F)C(F)(F)F | 0.234% (inactive) | inactive | inactive | inactive | inactive |
| CC(O)CN(C)C (configuration not stated) | 6.7% (inactive) | inactive | inactive | inactive | inactive |
| CN(Cc1ccccc1)Cc1ccccc1 | 0.417% (inactive) | inactive | inactive | inactive | inactive |
| COc1cc(S(C)=O)ccc1-c1nc2ncccc2[nH]1 (configuration not stated) | -7.74% (inactive) | inactive | inactive | inactive | inactive |
| O=C(CCCN1CCC(C(=O)c2ccc(F)cc2)CC1)c1ccc(F)cc1 | -12.9% (inactive) | 0.0891 µM (active) | inactive | inactive | inactive |
| CS(=O)(=O)OCC(O)C(O)COS(C)(=O)=O (configuration not stated) | 2.66% (inactive) | inactive | inactive | inactive | inactive |
| FC(F)(F)COCC(F)(F)F | -0.887% (inactive) | inactive | inactive | inactive | inactive |
| CCCC(CCC)C(=O)OC1C[C@H]2CC[C@@H](C1)[N+]2(C)C (some centres not stated) | 6.3% (inactive) | inactive | inactive | inactive | inactive |
| CCCCC/C=C\C/C=C\C/C=C\CCCCC(=O)O | -14.4% (inactive) | inactive | inactive | inactive | inactive |
| CC(=O)Nc1ccc(OC(C)=O)cc1 | -15.5% (inactive) | inactive | inactive | inactive | inactive |
| O=C1NCCN1c1ncc([N+](=O)[O-])s1 | 1.39% [at 17.1 µM] (inactive) | inactive | inactive | inactive | inactive |
| Oc1cc(O)cc(O)c1 | 10.4% (inactive) | inactive | inactive | inactive | inactive |
| CCCCCCCCCCCC(=O)OCC(O)CO (configuration not stated) | 1% (inactive) | inactive | inactive | inactive | inactive |
| Cn1c(=O)c2c(ncn2CCOC(=O)C(C)(C)Oc2ccc(Cl)cc2)n(C)c1=O | -5.21% (inactive) | inactive | inactive | inactive | 32.2 µM (active) |
| CCOC(=O)[C@@H](N)CS | -2.51% (inactive) | inactive | inactive | inactive | 0.0573 µM (active) |

| Compound | ratio activity, negative = inhibition [1] | Potency [2] | Potency [3] | Potency [4] | Potency [5] |
| --- | --- | --- | --- | --- | --- |
| CC(=O)Oc1cc(C(F)(F)F)ccc1C(=O)O | -5.78% [at 17.1 µM] (inactive) | inactive | inactive | inactive | inactive |
| Nc1ncnc2c1ncn2CCOCP(=O)(O)O | 0.57% (inactive) | inactive | inactive | inactive | inactive |
| NC(=O)[C@@H]1CCCN1C(=O)[C@H](Cc1cnc[nH]1)NC(=O)[C@@H]1CCC(=O)N1 | 6.16% (inactive) | inactive | inactive | inactive | inactive |
| Cc1cc(=O)c(C(=O)N[C@@H](C(=O)N[C@@H]2C(=O)N3C(C(=O)O)=C(CSc4nnnn4C)CS[C@H]23)c2ccc(O)cc2)c[nH]1 | 0.254% (inactive) | inactive | inactive | inactive | inactive |
| CC[C@H]1OC(=O)[C@H](C)[C@@H](O[C@H]2C[C@@](C)(OC)[C@@H](O)[C@H](C)O2)C(C)[C@@H](O[C@@H]2O[C@H](C)C[C@H](N(C)C)[C@@H]2O)[C@](C)(OC)C[C@@H](C)C(=O)[C@H](C)[C@@H](O)[C@]1(C)O (some centres not stated) | 4.6% (inactive) | inactive | inactive | inactive | inactive |
| CC12CCC(C1)C(C)(C)C2=O (configuration not stated) | 1.35% (inactive) | inactive | inactive | inactive | inactive |
| CCCCCCCCCCCCCCCCCCCCCC(=O)Nc1ccn([C@@H]2O[C@H](CO)[C@@H](O)[C@@H]2O)c(=O)n1 | -0.57% (inactive) | inactive | inactive | inactive | inactive |
| CNC(=O)c1c(I)c(C(=O)NCC(=O)Nc2c(I)c(C(=O)O)c(I)c(C(=O)NCCO)c2I)c(I)c(N(C)C(C)=O)c1I | 5.89% (inactive) | inactive | inactive | inactive | inactive |
| O=P(O)(O)OC[C@H](O)CO | 2.95% (inactive) | inactive | inactive | inactive | inactive |
| FC(F)(F)C(F)(F)C(F)(F)C(F)(F)C(F)(F)F | 0% (inactive) | inactive | inactive | inactive | inactive |
| [O]=[Bi][O][Bi]=[O] | 3.6% (inactive) | inactive | inactive | inactive | inactive |
| C=CC(=O)O | -7.38% (inactive) | inactive | inactive | inactive | inactive |
| NC(N)=NCC1COc2ccccc2O1 (configuration not stated) | 2.65% (inactive) | inactive | inactive | inactive | inactive |
| O=P(O)(O)OC[C@H]1O[C@](O)(COP(=O)(O)O)[C@@H](O)[C@@H]1O | 3.08% (inactive) | inactive | inactive | inactive | inactive |
| Cc1ncc(COP(=O)(O)O)c(CN)c1O | -0.583% (inactive) | inactive | inactive | inactive | inactive |
| OC1OC[C@@H](O)[C@H](O)[C@@H]1O (some centres not stated) | 0.472% (inactive) | inactive | inactive | inactive | inactive |
| NC(=S)NS(=O)(=O)c1ccc(N)cc1 | -12.7% (active) | inactive | inactive | inactive | inactive |
| CS(=O)(=O)c1ccc([C@@H](O)[C@@H](COC(=O)CN)NC(=O)C(Cl)Cl)cc1 | 3.99% (inactive) | inactive | inactive | inactive | inactive |
| OCCCNc1ccccc1 | 0.736% (inactive) | inactive | inactive | inactive | inactive |
